Molecules are shown by their SMILES. The full data set covers some 7,900 targets. This sample favours those with a hit. About 0.6% of all pairs of compound and target were hits. Values without a mark were called inactive.

ZWILCH, sequence (Q9H900 whole entry, looked up): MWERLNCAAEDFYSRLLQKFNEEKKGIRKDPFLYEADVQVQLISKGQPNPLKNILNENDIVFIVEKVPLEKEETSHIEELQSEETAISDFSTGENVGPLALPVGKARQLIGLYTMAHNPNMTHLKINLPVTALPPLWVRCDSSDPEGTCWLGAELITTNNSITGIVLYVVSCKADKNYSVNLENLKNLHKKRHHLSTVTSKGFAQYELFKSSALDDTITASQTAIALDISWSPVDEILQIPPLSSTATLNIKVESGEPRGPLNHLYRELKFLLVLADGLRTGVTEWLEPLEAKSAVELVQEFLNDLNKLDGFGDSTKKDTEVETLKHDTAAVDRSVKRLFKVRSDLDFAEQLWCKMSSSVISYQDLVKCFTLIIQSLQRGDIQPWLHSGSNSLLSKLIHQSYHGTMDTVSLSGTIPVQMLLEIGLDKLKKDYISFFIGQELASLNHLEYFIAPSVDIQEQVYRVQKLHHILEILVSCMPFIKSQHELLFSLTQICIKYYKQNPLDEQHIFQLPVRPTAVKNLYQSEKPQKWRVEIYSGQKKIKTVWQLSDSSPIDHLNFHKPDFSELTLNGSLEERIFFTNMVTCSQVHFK

The first assay addresses ZWILCH (UniProt Q9H900). Put plainly: log2 fold change, soluble protein after heating vs DMSO (PISA); higher = thermal stabilisation; K562 cells, 10 uM, 30 min; active = over 0.2 and 3.5 SD of the protein, either way, in both replicates (recomputed). Put shortly:
(§1)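 Aliquots of K562 cells (2×10^6 cells/mL) treated with 10 μM compound for 30 min were heated for 3 min over 48°C-58°C. After pooling and extraction in PBS with 0.5% NP-40 at 4°C, soluble protein from a 21,000xg, 90 min spin was quantified by TMTpro 16plex LC-MS/MS with channel sums equalised. Thermal stability is expressed against control samples, from duplicates, as a log2 fold change.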
As for `CCCCN(Cc1ccc(C(=O)NO)cc1)C(=O)Nc1ccccc1` [Nexturastat A], the log2 fold change was -0.008.
Regarding `COc1cc(Nc2ncc3c(n2)-c2ccc(Cl)cc2C(c2c(F)cccc2OC)=NC3)ccc1C(=O)O` [alisertib], the log2 fold change was -0.024.
For `Cc1cc(SCc2sc(-c3ccc(C(F)(F)F)cc3)nc2C)ccc1OCC(=O)O`, the log2 fold change was 0.027.
On to `O=C1NC(=NCc2cccs2)S/C1=C\c1ccc2ncccc2c1`, for which the log2 fold change is 0.023.
As for `COc1cc2nc(-c3cc(F)ccc3O)nc(N[C@@H]3CNC[C@H]3C(C)(C)O)c2cc1OC`, the log2 fold change is 0.03.
With `O=C(Nc1cccc(Nc2ncc(Br)c(NCCc3cnc[nH]3)n2)c1)N1CCCC1`, the log2 fold change is 0.029.
With `C[C@@H]1COCCN1c1cc(C2(S(C)(=O)=O)CC2)nc(-c2cccc3[nH]ccc23)n1`, the log2 fold change is -0.04.
As to `C[C@@H](N)c1ccc(C(=O)Nc2ccnc3[nH]ccc23)cc1`, the log2 fold change was 0.014.
With `NCC(=O)Nc1ccc(-n2nc(C(F)(F)F)cc2-c2ccc3c(ccc4ccccc43)c2)cc1`, the log2 fold change is -0.068.
`NC(=O)c1cnc(N[C@@H]2CCCC[C@@H]2N)nc1Nc1cccc(-n2nccn2)c1`: the log2 fold change was -0.085.
Take `C=CC(=O)N1CCC[C@@H](n2nc(-c3ccc(Oc4ccccc4)cc3)c3c(N)ncnc32)C1` [ibrutinib]: the log2 fold change is -0.014.
As for `CC(=O)c1cnc2ccc(-c3cc(Cl)c(O)c(Cl)c3)nc2c1N[C@H]1CC[C@H](CN(C)C)CC1`, the log2 fold change is 0.004.
Same read-out and setting: then `CC[C@H](C)[C@H](NC(=O)[C@H]([C@@H](C)CC)N(C)C(C)=O)C(=O)N[C@H](C(=O)N[C@@H](CC(C)C)C(=O)[C@@]1(C)CO1)[C@@H](C)O` [epoxomicin], with 0.013.
Consider `CCCc1cc(C)[nH]c(=O)c1CNC(=O)c1cc(-c2ccnc(N3CCN(C)CC3)c2)cc2c1cnn2C(C)C`, for which the log2 fold change was 0.004.
The same measure, in the same setting: to `C/C(=N\NC(=O)c1cccc(S(=O)(=O)N2CCOCC2)c1)c1cc(Cl)ccc1O` belongs 0.038; to `CC(C)N(C[C@H]1O[C@@H](n2cnc3c(N)ncnc32)[C@H](O)[C@@H]1O)[C@H]1C[C@@H](CCc2nc3cc(C(C)(C)C)ccc3[nH]2)C1` [pinometostat], 0.074.
On the same count and under the same terms, then `Cc1cccc(CC(=O)N2CCc3c2ccc(-c2cn(C)c4ncnc(N)c24)c3F)n1`, with 0.027.
Consider `Cc1cn(-c2cc(NC(=O)c3ccc(C)c(Nc4nccc(-c5cccnc5)n4)c3)cc(C(F)(F)F)c2)cn1` [nilotinib], for which the log2 fold change is -0.047.
As for `CN1CCC(CNc2ccc3ncc(-c4cccc(OC(F)(F)F)c4)n3n2)CC1`, the log2 fold change was -0.085.
Regarding `COc1cc2ncnc(Nc3ccc(F)c(Cl)c3)c2cc1OCCCN1CCOCC1` [gefitinib], the log2 fold change is 0.125.
The same measure, in the same setting: to `CC(C)c1cnn2c(NCc3ccccc3)cc(NCCCCCCN)nc12` belongs -0.107; to `CS(=O)(=O)c1ccc(-c2cnc(N)c(C(=O)Nc3ccccc3)n2)cc1`, -0.003.
On the same count and under the same terms, to `Cc1ccc(NC(=O)c2ccc(CN3CC[C@H](N(C)C)C3)c(C(F)(F)F)c2)cc1Nc1nccc(-c2cncnc2)n1` [bafetinib] belongs -0.031; to `CC(C)(C)Cn1c(N)nc2ccc(-c3[nH]c(C(C)(C)C)nc3-c3ccc(F)cc3)nc21` [ralimetinib], 0.049.
`CN(CCOc1ccc(C[C@@H]2SC(=O)NC2=O)cc1)c1ccccn1` (racemic) [rosiglitazone]: the log2 fold change is 0.018.
Still for that read-out and setting: then `CC[C@@H]1C(=O)N(C)c2cnc(Nc3ccc(C(=O)NC4CCN(C)CC4)cc3OC)nc2N1C1CCCC1`, with -0.078; and `CCCS(=O)(=O)Nc1ccc(F)c(C(=O)c2c[nH]c3ncc(Cl)cc23)c1F`, with 0.016; and `CON(C)C(=O)N1N=C(c2cc(F)ccc2F)S[C@@]1(CCCN)c1ccccc1` [filanesib], with 0.016.
In the case of `C[C@H](Nc1ncnc2nc[nH]c12)c1cc2cccc(Cl)c2c(=O)n1-c1ccccc1` [duvelisib], the log2 fold change is 0.044.
`O=C(CCCCCCC(=O)Nc1ccccc1)NO` [vorinostat]: the log2 fold change was 0.056.

For another assay, the target named is ZYG11B (UniProt Q9C0D3). Described as above. Put shortly: as §1
ZYG11B, sequence (Q9C0D3 whole entry, looked up): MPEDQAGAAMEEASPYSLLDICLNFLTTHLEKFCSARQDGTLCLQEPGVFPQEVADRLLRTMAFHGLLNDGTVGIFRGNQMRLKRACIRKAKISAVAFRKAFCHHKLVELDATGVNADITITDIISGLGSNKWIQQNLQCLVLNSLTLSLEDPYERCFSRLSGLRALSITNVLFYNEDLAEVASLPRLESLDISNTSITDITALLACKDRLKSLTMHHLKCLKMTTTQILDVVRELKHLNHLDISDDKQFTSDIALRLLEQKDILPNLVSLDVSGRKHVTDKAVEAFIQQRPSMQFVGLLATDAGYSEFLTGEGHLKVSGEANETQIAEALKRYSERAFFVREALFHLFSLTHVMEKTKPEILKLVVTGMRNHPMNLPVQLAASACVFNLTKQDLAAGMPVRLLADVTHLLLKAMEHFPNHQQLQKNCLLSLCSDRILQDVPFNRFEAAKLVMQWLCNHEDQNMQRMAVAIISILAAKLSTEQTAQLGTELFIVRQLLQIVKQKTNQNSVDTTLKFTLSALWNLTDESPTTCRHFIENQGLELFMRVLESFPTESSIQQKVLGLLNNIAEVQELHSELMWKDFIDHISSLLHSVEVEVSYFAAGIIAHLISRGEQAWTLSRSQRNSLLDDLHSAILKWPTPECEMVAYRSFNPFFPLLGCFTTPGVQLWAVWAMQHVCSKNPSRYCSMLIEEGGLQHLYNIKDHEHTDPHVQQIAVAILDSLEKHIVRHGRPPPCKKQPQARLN
On to `CCCCN(Cc1ccc(C(=O)NO)cc1)C(=O)Nc1ccccc1` [Nexturastat A], for which the log2 fold change was -0.011.
`COc1cc(Nc2ncc3c(n2)-c2ccc(Cl)cc2C(c2c(F)cccc2OC)=NC3)ccc1C(=O)O` [alisertib]: the log2 fold change was -0.155.
The same measure, in the same setting: then `Cc1cc(SCc2sc(-c3ccc(C(F)(F)F)cc3)nc2C)ccc1OCC(=O)O`, with -0.133.
Regarding `O=C1NC(=NCc2cccs2)S/C1=C\c1ccc2ncccc2c1`, the log2 fold change is -0.007.
Still for that read-out and setting: then `COc1cc2nc(-c3cc(F)ccc3O)nc(N[C@@H]3CNC[C@H]3C(C)(C)O)c2cc1OC`, with 0.034; and `O=C(Nc1cccc(Nc2ncc(Br)c(NCCc3cnc[nH]3)n2)c1)N1CCCC1`, with -0.026; and `C[C@@H]1COCCN1c1cc(C2(S(C)(=O)=O)CC2)nc(-c2cccc3[nH]ccc23)n1`, with -0.008.
The same measure, in the same setting: to `C[C@@H](N)c1ccc(C(=O)Nc2ccnc3[nH]ccc23)cc1` belongs -0.035.
As for `NCC(=O)Nc1ccc(-n2nc(C(F)(F)F)cc2-c2ccc3c(ccc4ccccc43)c2)cc1`, the log2 fold change is -0.045.
`NC(=O)c1cnc(N[C@@H]2CCCC[C@@H]2N)nc1Nc1cccc(-n2nccn2)c1`: the log2 fold change was 0.022.
On the same count and under the same terms, then `C=CC(=O)N1CCC[C@@H](n2nc(-c3ccc(Oc4ccccc4)cc3)c3c(N)ncnc32)C1` [ibrutinib], with 0.022; and `CC(=O)c1cnc2ccc(-c3cc(Cl)c(O)c(Cl)c3)nc2c1N[C@H]1CC[C@H](CN(C)C)CC1`, with 0.004; and `CC[C@H](C)[C@H](NC(=O)[C@H]([C@@H](C)CC)N(C)C(C)=O)C(=O)N[C@H](C(=O)N[C@@H](CC(C)C)C(=O)[C@@]1(C)CO1)[C@@H](C)O` [epoxomicin], with 0.123.
On the same count and under the same terms, to `CCCc1cc(C)[nH]c(=O)c1CNC(=O)c1cc(-c2ccnc(N3CCN(C)CC3)c2)cc2c1cnn2C(C)C` belongs 0.1.
Take `C/C(=N\NC(=O)c1cccc(S(=O)(=O)N2CCOCC2)c1)c1cc(Cl)ccc1O`: the log2 fold change was 0.006.
In the case of `CC(C)N(C[C@H]1O[C@@H](n2cnc3c(N)ncnc32)[C@H](O)[C@@H]1O)[C@H]1C[C@@H](CCc2nc3cc(C(C)(C)C)ccc3[nH]2)C1` [pinometostat], the log2 fold change is 0.01.
As for `Cc1cccc(CC(=O)N2CCc3c2ccc(-c2cn(C)c4ncnc(N)c24)c3F)n1`, the log2 fold change was -0.031.
As for `Cc1cn(-c2cc(NC(=O)c3ccc(C)c(Nc4nccc(-c5cccnc5)n4)c3)cc(C(F)(F)F)c2)cn1` [nilotinib], the log2 fold change was 0.025.
Regarding `CN1CCC(CNc2ccc3ncc(-c4cccc(OC(F)(F)F)c4)n3n2)CC1`, the log2 fold change is -0.113.
The same measure, in the same setting: then `COc1cc2ncnc(Nc3ccc(F)c(Cl)c3)c2cc1OCCCN1CCOCC1` [gefitinib], with 0.042.
`CC(C)c1cnn2c(NCc3ccccc3)cc(NCCCCCCN)nc12`: the log2 fold change was 0.058.
As to `CS(=O)(=O)c1ccc(-c2cnc(N)c(C(=O)Nc3ccccc3)n2)cc1`, the log2 fold change is 0.01.
Turning to `Cc1ccc(NC(=O)c2ccc(CN3CC[C@H](N(C)C)C3)c(C(F)(F)F)c2)cc1Nc1nccc(-c2cncnc2)n1` [bafetinib], the log2 fold change is -0.272 (active).
With `CC(C)(C)Cn1c(N)nc2ccc(-c3[nH]c(C(C)(C)C)nc3-c3ccc(F)cc3)nc21` [ralimetinib], the log2 fold change was -0.046.
Consider `CN(CCOc1ccc(C[C@@H]2SC(=O)NC2=O)cc1)c1ccccn1` (racemic) [rosiglitazone], for which the log2 fold change was -0.055.
In the case of `CC[C@@H]1C(=O)N(C)c2cnc(Nc3ccc(C(=O)NC4CCN(C)CC4)cc3OC)nc2N1C1CCCC1`, the log2 fold change was -0.031.
Take `CCCS(=O)(=O)Nc1ccc(F)c(C(=O)c2c[nH]c3ncc(Cl)cc23)c1F`: the log2 fold change was -0.043.
With `CON(C)C(=O)N1N=C(c2cc(F)ccc2F)S[C@@]1(CCCN)c1ccccc1` [filanesib], the log2 fold change is 0.014.
Consider `C[C@H](Nc1ncnc2nc[nH]c12)c1cc2cccc(Cl)c2c(=O)n1-c1ccccc1` [duvelisib], for which the log2 fold change is 0.062.
Consider `O=C(CCCCCCC(=O)Nc1ccccc1)NO` [vorinostat], for which the log2 fold change is 0.053.

The values are drawn from the supplement of paper PMC10849652.
